Measurements taken from ChEMBL document CHEMBL3988442, “University of Dundee, Small-Polar-MMV Screening Library” (2021).
For some of these results: Entries with a potency or affinity are not part of this list.

Key:
Set-up in all cases: scale not given: direction of the effect not stated beside the values
[1] = target: Protein translocase subunit SecA (Escherichia coli (strain K12)) (UniProt P10408); assay: Assay to Identify E. coli SecA ATPase Inhibitors; type: functional; conditions: 30 µM
[2] = target: T1, Ubiquitin-activating enzyme e1, putative (Leishmania donovani (strain BPK282A1)) (UniProt E9BSI1); assay: Leishmania donovani Ubiquitin Activating Enzyme (LdE1); type: functional; conditions: 30 µM
T1 sequence (whole entry): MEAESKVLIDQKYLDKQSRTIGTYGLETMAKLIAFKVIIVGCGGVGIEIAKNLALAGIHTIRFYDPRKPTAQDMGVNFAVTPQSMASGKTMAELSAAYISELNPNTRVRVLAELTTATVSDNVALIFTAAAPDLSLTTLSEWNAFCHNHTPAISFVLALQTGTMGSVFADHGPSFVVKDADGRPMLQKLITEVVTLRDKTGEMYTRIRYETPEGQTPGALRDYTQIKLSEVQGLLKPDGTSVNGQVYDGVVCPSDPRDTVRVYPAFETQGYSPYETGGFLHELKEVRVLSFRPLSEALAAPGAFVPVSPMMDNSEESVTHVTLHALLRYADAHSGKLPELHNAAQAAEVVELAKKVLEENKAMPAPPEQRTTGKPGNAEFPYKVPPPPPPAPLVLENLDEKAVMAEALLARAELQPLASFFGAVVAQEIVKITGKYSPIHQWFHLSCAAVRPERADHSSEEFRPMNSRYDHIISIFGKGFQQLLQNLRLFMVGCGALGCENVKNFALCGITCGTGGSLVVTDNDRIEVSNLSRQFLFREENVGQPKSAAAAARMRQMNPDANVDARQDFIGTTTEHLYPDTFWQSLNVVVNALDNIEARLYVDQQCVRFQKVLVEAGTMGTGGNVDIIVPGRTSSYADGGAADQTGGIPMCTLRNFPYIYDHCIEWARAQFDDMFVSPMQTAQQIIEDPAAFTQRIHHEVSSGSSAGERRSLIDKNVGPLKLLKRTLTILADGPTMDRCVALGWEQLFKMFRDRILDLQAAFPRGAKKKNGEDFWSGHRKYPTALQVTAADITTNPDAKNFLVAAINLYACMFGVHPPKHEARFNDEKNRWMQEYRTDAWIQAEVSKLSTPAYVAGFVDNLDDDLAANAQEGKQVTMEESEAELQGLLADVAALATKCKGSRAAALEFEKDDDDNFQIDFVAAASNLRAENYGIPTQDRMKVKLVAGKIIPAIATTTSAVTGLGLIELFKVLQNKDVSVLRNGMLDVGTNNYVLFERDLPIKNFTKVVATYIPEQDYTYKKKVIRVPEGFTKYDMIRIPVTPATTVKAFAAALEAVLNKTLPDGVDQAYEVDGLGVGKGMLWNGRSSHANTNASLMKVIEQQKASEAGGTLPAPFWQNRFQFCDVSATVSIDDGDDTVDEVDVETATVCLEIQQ

[3] = target: AMP-activated protein kinase, AMPK (Homo sapiens) (UniProt P54646+O43741+P54619+Q9UGJ0+Q9Y478+Q13131+Q9UGI9); assay: AMP-dependent Kinase enzyme assay. An in vitro enzyme assay that detects ADP turnover that is directly proportional to AMPK activity. This uses naive AMPK that is activated during the assay with MK-8722; type: functional; conditions: 30 µM
[4] = target: Sialic acid-binding Ig-like lectin 9 (Homo sapiens) (UniProt Q9Y336); assay: Hs-Siglec9 ALPHAscreen SOP 20170721; conditions: 10 µM
[5] = test system: Trypanosoma cruzi; assay: Trypanosoma cruzi phosphomannomutase and mannose-1-phosphate guanylyltransferase assay; type: functional; conditions: 10 µM
[6] = target: T2, Arginase-2, mitochondrial (Homo sapiens) (UniProt P78540); assay: in vitro enzyme assay to detect the production of urea directly proportional to the activity of Arginase II; type: functional; conditions: 33.3 µM; also: in the data most compounds retested in dose-response had high values
T2 sequence (whole entry): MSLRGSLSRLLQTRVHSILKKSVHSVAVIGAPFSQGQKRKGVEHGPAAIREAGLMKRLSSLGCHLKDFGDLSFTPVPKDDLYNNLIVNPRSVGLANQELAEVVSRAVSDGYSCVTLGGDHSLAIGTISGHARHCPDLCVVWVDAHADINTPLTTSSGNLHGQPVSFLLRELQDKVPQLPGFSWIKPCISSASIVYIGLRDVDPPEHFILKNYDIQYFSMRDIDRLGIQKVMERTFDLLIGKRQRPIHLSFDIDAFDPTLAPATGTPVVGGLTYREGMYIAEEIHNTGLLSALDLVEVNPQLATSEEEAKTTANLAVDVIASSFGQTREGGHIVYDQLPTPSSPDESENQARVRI

[7] = target: T3, Proteasome subunit beta (Trypanosoma cruzi) (UniProt O96673); assay: Trypanosoma cruzi proteasome chymotrypsin-like activity (TcProtChymo) assay.; also: in the data most compounds retested in dose-response had high values; type: functional; conditions: 9.37 µM
T3 sequence (whole entry): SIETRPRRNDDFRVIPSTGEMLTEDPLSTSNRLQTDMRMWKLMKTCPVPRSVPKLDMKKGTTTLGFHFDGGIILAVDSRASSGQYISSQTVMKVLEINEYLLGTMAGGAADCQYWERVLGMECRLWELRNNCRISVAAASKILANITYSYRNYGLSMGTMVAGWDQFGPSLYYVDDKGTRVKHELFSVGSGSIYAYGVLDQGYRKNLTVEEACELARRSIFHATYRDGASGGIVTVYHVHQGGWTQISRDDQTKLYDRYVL

[8] = species: Homo sapiens; assay: To identify inhibition of the IFN signalling (Jak-Stat) pathway via expression of an eGFP reporter gene under the control of an IFN-stimulated response element (ISRE) containing MxA promoter.; type: functional; conditions: 30 µM
[9] = target: T4, Tyrosyl-tRNA synthetase, putative (Trypanosoma cruzi (strain CL Brener)) (UniProt Q4DSP6); assay: Trypanosoma cruzi tyrosyl tRNA synthetase (TcYRS) _High Tyrosine SOP; type: functional; conditions: 30 µM; also: in the data most compounds retested in dose-response had high values
T4 sequence (whole entry): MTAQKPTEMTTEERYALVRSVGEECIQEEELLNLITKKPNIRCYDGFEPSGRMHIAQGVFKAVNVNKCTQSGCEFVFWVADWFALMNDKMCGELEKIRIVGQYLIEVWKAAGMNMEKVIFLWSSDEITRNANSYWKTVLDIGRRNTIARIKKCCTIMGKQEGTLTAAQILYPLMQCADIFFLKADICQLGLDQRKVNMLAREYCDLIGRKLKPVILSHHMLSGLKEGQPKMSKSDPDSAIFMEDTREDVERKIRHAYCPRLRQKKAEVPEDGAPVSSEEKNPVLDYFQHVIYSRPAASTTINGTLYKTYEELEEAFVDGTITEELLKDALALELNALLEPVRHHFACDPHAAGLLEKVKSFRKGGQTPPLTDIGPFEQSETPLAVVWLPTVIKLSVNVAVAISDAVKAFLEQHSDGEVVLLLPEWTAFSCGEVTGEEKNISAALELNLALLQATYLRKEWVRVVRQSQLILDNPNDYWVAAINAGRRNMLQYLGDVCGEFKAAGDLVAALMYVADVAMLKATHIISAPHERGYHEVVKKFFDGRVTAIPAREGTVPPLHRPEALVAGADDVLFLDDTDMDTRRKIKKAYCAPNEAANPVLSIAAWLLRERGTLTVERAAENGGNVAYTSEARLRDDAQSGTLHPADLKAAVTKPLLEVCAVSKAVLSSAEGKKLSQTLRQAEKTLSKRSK

[10] = target: T4, Tyrosyl-tRNA synthetase, putative (Trypanosoma cruzi (strain CL Brener)); assay: Trypanosoma cruzi tyrosyl tRNA synthetase (TcYRS) SOP; type: functional; conditions: 30 µM
[11] = target: Chromo domain-containing protein 1 (Saccharomyces cerevisiae (strain ATCC 204508 / S288c) (Baker's yeast)) (UniProt P32657); assay: ScCHD-1 Enzyme Inhibition Assay; type: functional; conditions: 30 µM; also: in the data most compounds retested in dose-response had high values
Chain of Chromo domain-containing protein 1 (Saccharomyces cerevisiae (strain ATCC 204508 / S288c) (Baker's yeast)) (P32657 whole entry, the tested form may be a part): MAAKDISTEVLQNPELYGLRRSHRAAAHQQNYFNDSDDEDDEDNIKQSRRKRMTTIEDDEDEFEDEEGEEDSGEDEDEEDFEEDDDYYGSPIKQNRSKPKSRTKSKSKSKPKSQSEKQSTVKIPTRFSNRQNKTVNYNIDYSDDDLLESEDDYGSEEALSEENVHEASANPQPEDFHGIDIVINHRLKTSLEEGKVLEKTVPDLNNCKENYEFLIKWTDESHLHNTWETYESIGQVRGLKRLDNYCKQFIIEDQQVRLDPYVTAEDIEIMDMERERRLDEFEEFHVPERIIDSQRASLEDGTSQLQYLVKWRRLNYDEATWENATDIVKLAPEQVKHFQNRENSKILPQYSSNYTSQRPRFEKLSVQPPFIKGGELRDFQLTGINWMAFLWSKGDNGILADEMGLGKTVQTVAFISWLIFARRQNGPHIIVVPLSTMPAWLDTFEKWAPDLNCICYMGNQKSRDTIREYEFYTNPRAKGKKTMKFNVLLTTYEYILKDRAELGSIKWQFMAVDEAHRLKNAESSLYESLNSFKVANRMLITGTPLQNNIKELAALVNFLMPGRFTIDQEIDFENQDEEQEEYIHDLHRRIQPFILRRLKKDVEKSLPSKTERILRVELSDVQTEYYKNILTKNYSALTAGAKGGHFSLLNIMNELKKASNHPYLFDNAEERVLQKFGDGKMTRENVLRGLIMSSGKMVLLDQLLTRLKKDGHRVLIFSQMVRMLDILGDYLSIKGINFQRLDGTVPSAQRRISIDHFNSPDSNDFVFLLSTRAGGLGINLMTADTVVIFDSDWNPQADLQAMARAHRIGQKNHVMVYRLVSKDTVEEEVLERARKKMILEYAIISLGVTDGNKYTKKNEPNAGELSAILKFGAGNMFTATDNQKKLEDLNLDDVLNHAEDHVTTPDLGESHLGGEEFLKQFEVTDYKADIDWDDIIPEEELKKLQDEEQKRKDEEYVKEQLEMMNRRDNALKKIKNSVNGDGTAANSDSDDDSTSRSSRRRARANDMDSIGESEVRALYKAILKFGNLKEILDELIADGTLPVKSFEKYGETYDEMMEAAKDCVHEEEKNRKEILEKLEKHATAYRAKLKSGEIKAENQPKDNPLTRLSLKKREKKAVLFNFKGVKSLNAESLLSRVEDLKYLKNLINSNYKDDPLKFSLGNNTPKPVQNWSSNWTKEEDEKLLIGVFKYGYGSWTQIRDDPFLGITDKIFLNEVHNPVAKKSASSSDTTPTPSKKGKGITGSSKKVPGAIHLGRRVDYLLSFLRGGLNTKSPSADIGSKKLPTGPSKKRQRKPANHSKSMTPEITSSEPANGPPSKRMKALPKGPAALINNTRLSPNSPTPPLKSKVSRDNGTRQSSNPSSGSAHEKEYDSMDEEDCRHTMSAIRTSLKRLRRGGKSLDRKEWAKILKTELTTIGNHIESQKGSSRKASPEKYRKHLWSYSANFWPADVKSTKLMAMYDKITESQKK

Chain of Protein translocase subunit SecA (Escherichia coli (strain K12)) (P10408 whole entry): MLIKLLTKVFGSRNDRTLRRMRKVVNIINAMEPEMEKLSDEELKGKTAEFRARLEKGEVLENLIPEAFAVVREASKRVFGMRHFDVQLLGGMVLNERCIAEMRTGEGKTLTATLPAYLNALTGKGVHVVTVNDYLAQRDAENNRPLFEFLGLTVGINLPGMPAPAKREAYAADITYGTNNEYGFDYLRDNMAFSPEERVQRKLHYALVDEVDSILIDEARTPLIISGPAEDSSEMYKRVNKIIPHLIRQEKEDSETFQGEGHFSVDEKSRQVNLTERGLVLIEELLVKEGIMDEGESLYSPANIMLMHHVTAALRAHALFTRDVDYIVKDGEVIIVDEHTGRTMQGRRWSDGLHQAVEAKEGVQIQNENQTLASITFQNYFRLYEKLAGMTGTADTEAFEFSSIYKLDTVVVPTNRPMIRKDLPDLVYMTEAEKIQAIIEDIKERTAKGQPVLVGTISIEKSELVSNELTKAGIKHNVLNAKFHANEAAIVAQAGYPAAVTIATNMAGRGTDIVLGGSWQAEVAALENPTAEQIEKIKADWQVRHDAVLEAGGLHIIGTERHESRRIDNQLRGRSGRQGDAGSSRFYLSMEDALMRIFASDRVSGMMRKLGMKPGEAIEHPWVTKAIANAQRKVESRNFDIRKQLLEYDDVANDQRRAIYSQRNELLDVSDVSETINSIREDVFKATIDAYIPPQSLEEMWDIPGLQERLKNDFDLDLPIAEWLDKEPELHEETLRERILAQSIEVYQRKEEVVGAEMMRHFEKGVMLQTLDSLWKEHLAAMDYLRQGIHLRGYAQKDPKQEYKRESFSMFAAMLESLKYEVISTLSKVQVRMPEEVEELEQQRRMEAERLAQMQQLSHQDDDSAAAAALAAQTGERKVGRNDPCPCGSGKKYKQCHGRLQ
Chain of Sialic acid-binding Ig-like lectin 9 (Homo sapiens) (Q9Y336 whole entry): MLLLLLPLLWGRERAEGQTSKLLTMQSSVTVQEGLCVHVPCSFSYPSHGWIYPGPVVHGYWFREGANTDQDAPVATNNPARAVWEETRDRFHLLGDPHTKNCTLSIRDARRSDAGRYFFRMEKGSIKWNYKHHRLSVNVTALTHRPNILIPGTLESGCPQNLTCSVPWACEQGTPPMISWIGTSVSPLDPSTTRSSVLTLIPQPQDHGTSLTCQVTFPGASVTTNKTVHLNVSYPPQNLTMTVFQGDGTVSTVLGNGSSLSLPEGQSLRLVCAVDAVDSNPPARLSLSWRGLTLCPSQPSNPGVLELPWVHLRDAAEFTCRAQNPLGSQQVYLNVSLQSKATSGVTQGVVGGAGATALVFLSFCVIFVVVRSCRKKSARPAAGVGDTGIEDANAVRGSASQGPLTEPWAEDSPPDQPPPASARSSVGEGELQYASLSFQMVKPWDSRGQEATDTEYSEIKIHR

Cn1cc(CN2CCOC3(CCCN(C(=O)c4ccco4)C3)C2)cn1 (stereo not given)
Percent Effect [1]: -4.16%
Percent Effect [2]: 13%
Percent Effect [3]: -1.39%
Percent Effect [4]: 4.5%
Percent Effect [5]: 8.95%
Percent Effect [6]: -8.28%
Percent Effect [7]: 5.49%
Percent Effect [8]: 1.45%
Percent Effect [9]: 3.23%
Percent Effect [10]: 8.64%
Percent Effect [11]: -6.46%

COCCNC(=O)CN1CCN(c2nc(C)cs2)C(C)C1 (stereo not given)
Percent Effect [1]: -6.14%
Percent Effect [2]: 16.2%
Percent Effect [3]: -5.78%
Percent Effect [4]: 22%
Percent Effect [5]: 5.11%
Percent Effect [6]: -1.29%
Percent Effect [7]: 13.3%
Percent Effect [8]: -1.44%
Percent Effect [9]: 2.97%
Percent Effect [10]: 15.8%
Percent Effect [11]: -7.53%

Cc1csc([C@@H]2C[C@@H]3CCN(C(=O)c4cc(C)on4)C[C@H]3O2)n1
Percent Effect [1]: -3.41%
Percent Effect [2]: 20.8%
Percent Effect [3]: -1.54%
Percent Effect [4]: -4.81%
Percent Effect [5]: 4.04%
Percent Effect [6]: 5.81%
Percent Effect [7]: 11.7%
Percent Effect [8]: 12.7%
Percent Effect [9]: 4.23%
Percent Effect [10]: 16.7%
Percent Effect [11]: -9.47%

COC(=O)CN1CC(c2nc(Cc3ccccc3)no2)C1
Percent Effect [1]: -5.1%
Percent Effect [2]: 13.7%
Percent Effect [3]: -3.81%
Percent Effect [4]: 14.3%
Percent Effect [5]: 2.35%
Percent Effect [6]: 2.27%
Percent Effect [7]: 11.9%
Percent Effect [8]: 12.4%
Percent Effect [9]: 8.6%
Percent Effect [10]: 15%
Percent Effect [11]: -6.9%

COc1c(CNCc2cccc(CN(C)C)c2)c(C)nn1C
Percent Effect [1]: -7.85%
Percent Effect [2]: 10.8%
Percent Effect [3]: -5.13%
Percent Effect [4]: 6.33%
Percent Effect [5]: -2.17%
Percent Effect [6]: -4.01%
Percent Effect [7]: -0.36%
Percent Effect [8]: 13.9%
Percent Effect [9]: 4.43%
Percent Effect [10]: 6.17%
Percent Effect [11]: -5.81%
